KDM4E inh: qHTS Assay for Inhibitors of Human Jumonji Domain Containing 2E (JMJD2E); Lysine-specific demethylase 4E (Homo sapiens), B2RXH2; JMJD2E catalytic domain, FDH-coupled NADH fluorescence (FDH is formaldehyde dehydrogenase); Potency, µM (highest dose often 57.1 µM), inactives show top-dose activity change, negative = inhibition, hits mostly inhibitors; 230,000 compounds, 1.6% hits; AID 2147, 2009; active means well fitted inhibition curve with a large enough effect, not every such curve was filed as active; inconclusive means small, poorly fitted or top-dose-only effect, or another doubt; inactive means no such curve, though single readings can be large or run the other way;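 further: potency means the concentration at half of the fitted maximal effect; 0% = wells with enzyme and -100% = buffer wells without enzyme; nearly all actives have a fitted effect of over 50% in size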
CtBP-E1A blk: qHTS Assay for Inhibitors of the CtBP/E1A Interaction; AID 651724, 2012; AlphaScreen GST-E1A/His-CtBP binding, 1536-well; hits give low values; CtBP / adenovirus E1A interaction (AlphaScreen); activity change, % (no concentration beside the values); 340,000 compounds, 0.49% hits
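Protein mix (5X: 125 nM each GST-E1A, His-CtBP) was incubated with pinned compound 2 h at 37 deg C in dark, in 50 mM Tris pH 8.0 buffer with 300 mM NaCl. Glutathione donor and nickel acceptor beads followed; AlphaScreen signal read after 1 h.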
KCNH2 3.1 inh: qHTS for Inhibitors of KCHN2 3.1: Mutant qHTS | 340,000 compounds, 0.95% hits | AID 720553, 2013 | activity change, % (tested at about 1.8 µM) | U2OS KCNH2 3.1, thallium flux FluxOr; hits give low values;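 active means maximum activity change below -70%; inconclusive means maximum activity change from -70% to -50%; inactive means maximum activity change above -50%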;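 further: thallium influx rate constant from kinetic fluorescence after stimulation buffer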
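We transduce U2OS cells with the mutant 3.1 virus, culture them overnight, load FluxOr with Red40 quencher for 45 min, then add stimulation buffer and read kinetically for 2 min to derive a normalized rate constant.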
hERG WT inh: qHTS for Inhibitors of KCHN2 3.1: Wildtype qHTS; U2OS, BacMam KCNH2, thallium flux FluxOr; hits give low values; activity change, % at 1.84 µM; 340,000 compounds, 0.37% hits;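 active means maximum activity change below -70%; inconclusive means maximum activity change between -70% and -50%; inactive means maximum activity change above -50%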
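U2OS cells transduced with wild-type KCNH2 virus are loaded with FluxOr dye for 45 min, and thallium flux is measured in kinetic reads before and after stimulation buffer. Rate constants are normalized to DMSO controls.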
Six1-Eya2 blk: qHTS Assay for Inhibitors of the Six1/Eya2 Interaction; AID 651725, 2012; 360,000 compounds, 0.56% hits; activity change, % (concentration not given with the values); AlphaScreen GST-Six1/His-Eya2 binding, biochemical; hits give low values; Homeobox protein SIX1 (Homo sapiens) + Protein phosphatase EYA2 (Homo sapiens), …
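Homogeneous AlphaScreen proximity assay pairing GST-Six1 with His-tagged Eya2 (added as 5X mix: 250 nM and 500 nM) in 50 mM Tris pH 8.0, 300 mM NaCl, 1 mM TCEP. Glutathione donor and nickel acceptor beads; 1 h, 37 °C, dark.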
Starred values were filed as active, the others as inactive; i = inactive; ? = inconclusive; nt = no result shown. Only some compounds are listed: those with a hit (about 2% of all), similar ones and a draw of the others. Unless noted, no stated cut-off is given here; in the data, active means activity change below about -65%; inconclusive means mostly about -30% to -63%; inactive means weaker than that. Unless noted, on the % scale 0 is the no-effect control and ±100 the full control effect.

SMILES	KDM4E inh	CtBP-E1A blk	KCNH2 3.1 inh	hERG WT inh	Six1-Eya2 blk
O=C(CCC(=O)Nc1ccc(Cl)cc1Cl)NNC(=O)[C@@H]1CCCC[C@@H]1C(=O)O	-1%	9	0	-4	6
COC(=O)[C@@H](N)Cc1ccc(O)c(O)c1	13µM*	8	9	-9	7
CCN1CCN(c2oc(COc3ccc(Cl)cc3)nc2C#N)CC1	9%	-5	-83*	22	-19
Cc1ccc(C2=NN=C(NC(=O)CSc3nnc4c5ccccc5n(C)c4n3)SC2)cc1	-1%	?	8	24	-72*
COc1cccc(CC(=O)Nc2nc(-c3ccc(F)c(F)c3)cs2)c1	nt	31	-94*	-4	5
COc1ccc([C@@H]2CC=C(C(=O)O)[C@H](c3ccc(Cl)cc3)N2S(=O)(=O)c2ccc(Cl)cc2)cc1	nt	-1	52	-4	8
c1csc(-c2nn3c(C4COc5ccccc5O4)nnc3s2)c1 (stereo unspecified)	32µM*	-11	-7	16	-5
Cc1ccc(/C=C2\S/C(=N/S(=O)(=O)c3cccs3)NC2=O)cc1	-3%	nt	10	9	-67*
O=C(CCC(=O)Nc1ccc(F)cc1)N/N=C/c1cc([N+](=O)[O-])ccc1O	7.1µM*	-86*	12	i	?
Cc1ccc(C(=O)NCc2ccc3c(c2)OCO3)cc1S(=O)(=O)N1CCOCC1	-4%	2	10	6	1
O=C(CNC(=O)c1ccccc1)N/N=C/c1cc(Br)ccc1O	28µM*	10	-25	-18	-65*
CCN1CCN(c2nc3sc4c(c3c(=O)n2-c2ccc(OC)cc2)CCCCC4)CC1	5%	-17	-71*	0	-15
COc1ccc(C(CCN2CCCC(C)C2)c2c(OC)cc(OC)c3c(-c4ccccc4)cc(=O)oc23)cc1 (stereo unspecified)	-8%	-10	?	-14	-13
O=C(Oc1cccc2cccnc12)c1ccco1	?	?	-7	1	?
Cc1ccc(CNC(=O)C2CCCN(c3ncnc4c3nc3n4CCCCC3)C2)cc1 (stereo unspecified)	nt	nt	21	20	5
O=C(/C=C/c1ccc(Cl)cc1Cl)N1CCN(c2ccccc2[N+](=O)[O-])CC1	11%	-5	-95*	?	0
CC(C)(C)c1ccc(C(=O)NCCCNC(=O)c2cccnc2)cc1	nt	3	10	-20	-4
COc1ccccc1-c1cc(NC=O)c2ncc(-c3cccc(C(F)(F)F)c3)n2c1	nt	2	nt	nt	-1
COc1cc(C(=O)NCc2ccc(C)cc2)ccc1OCc1c(C)noc1C	-9%	-5	1	-20	0
O=C(CSc1nc2ccccc2c(=O)n1-c1ccc(F)cc1F)c1c[nH]c2ccccc12	0%	2	0	-122*	4
Brc1ccccc1/C=N/Nc1ccc2ccccc2n1	-5%	9	-42	3	-6
O=C(N/N=C/C=C\c1ccccc1)c1cnccn1	8%	5	11	-10	-4
COc1ccc(C)cc1N(C(=O)CNC(=O)c1ccco1)C(C(=O)NCC1CCCO1)c1ccccc1 (stereo unspecified)	nt	-2	-3	-10	-1
COc1cc(/C=N/NC(=O)c2sc(N)c(C#N)c2C)cc(Br)c1O	?	-77*	-4	-7	-67*
CCN1C(=O)[C@H]2[C@@H](c3ccc(-c4ccc5c(c4)OCO5)c(OC)c3)N[C@@](CC(C)C)(C(=O)OC)[C@H]2C1=O	nt	-23	-1	0	-14
SMILES	KDM4E inh	CtBP-E1A blk	KCNH2 3.1 inh	hERG WT inh	Six1-Eya2 blk
COc1ccc(C2CC(c3ccccc3)=NN2C(=O)CN2CCN(Cc3ccccc3)CC2)cc1 (stereo unspecified)	5%	0	-25	10	-6
O=C(c1cc([N+](=O)[O-])ccc1N1CCOCC1)N1CCCCC1	4%	8	6	-7	5
Cn1c(=O)[nH]c2ncccc21	-21%	-1	-29	0	15
Cc1cccc(C)c1NC(=S)NCCc1ccc(O)c(O)c1	1%	7	9	-11	-8
CN1CCc2c(sc(NC(=O)CS(=O)(=O)c3ccccc3)c2C(N)=O)C1	nt	-9	8	-1	-15
O=C(/C=C/c1ccco1)N1CCN(S(=O)(=O)c2ccccc2)CC1	nt	0	-19	13	-11
O=C(c1cc(COc2c(F)cccc2F)on1)N1CCN(C2CCCCC2)CC1	nt	-8	-81*	26	-3
O=C(Nc1ccccc1Cl)N1CCN(C/C=C/c2ccccc2)CC1	5%	-11	-8	9	0
Oc1ccc(/C=N/NC(=S)NCCN2CCOCC2)c(O)c1	35µM*	nt	-2	nt	-90*
Cc1nc(N/N=C/c2ccccn2)sc1C	13µM*	?	6	5	?
COc1cc(CCCN2C(=S)NC[C@@H]2Cc2ccccc2)cc(OC)c1OC	-2%	0	-9	1	0
COc1ccc(C[C@@H]2CN3C(=NC[C@@H]3Cc3ccc(O)cc3)N2C[C@H](C)NC(=O)CCC2CCCCC2)cc1	-9%	-28	13	-89*	-12
S=c1[nH]nc(-c2ccccn2)n1/N=C/c1c(Cl)cccc1Cl	-7%	-1	-2	0	-80*
O=C(c1ccc2ccccc2n1)N1CCN(S(=O)(=O)c2ccc(Cl)cc2)CC1	nt	-1	-1	4	-10
COc1cccc(/C=N/N2C(=O)CSC2=S)c1O	-4%	-13	12	-4	-90*
O=C(Nc1ccc(N2CCN(C(=O)c3ccccc3)CC2)cc1)c1cccs1	nt	-13	-177*	-136*	0
CC(C)(C)c1cc(/C=N/O)cc(C(C)(C)C)c1O	2%	0	12	4	1
COc1ccc(-c2c(C)n([O-])c3c([n+]2=O)CCCCC3)cc1	0%	-8	-8	1	4
Cc1ccc(C(=O)N2CCN(c3ccc(NC(=O)c4ccc(Br)o4)cc3)CC2)cc1	-1%	-24	-83*	14	-22
C/C=C(/C)C(=O)O[C@@H]([C@H](O)c1cc2ccc(=O)oc2cc1OC)C(C)(C)O[C@@H]1O[C@H](CO)[C@@H](O)[C@H](O)[C@H]1O	nt	4	7	0	4
C=CCNC(=O)/C(=C\c1ccc([N+](=O)[O-])cc1)NC(C)=O	9%	1	13	22	2
Cc1ccnc(NS(=O)(=O)c2ccc(NC(=O)C3COc4ccccc4O3)cc2)n1 (stereo unspecified)	-2%	nt	-2	nt	-3
C/C(=N\NC(=O)c1n[nH]c2c1CCC2)c1cccs1	-9%	1	-118*	1	2
